63 compounds from PubChem BioAssay AID1851 (National Center for Advancing Translational Sciences (NCATS), 2009) can be followed below.

Several values for one entry are separate records, joined by “and”; a condition that tells them apart may be missing. Identical values can stand only once. The campaign covered roughly 16,000 compounds. About 2,600 (16%) were called active. Inconclusive results (about 20%) are left out. Calls come from the whole dose curve; as a rule, active = well fitted curve in the direction sought with a large enough effect; inconclusive = small, poorly fitted or top-dose-only effect, or effect the other way; inactive = no such curve, though single readings can be large or run the other way. A selection follows.
% is set by controls: 0 for no effect and ±100 for the full control effect.

The target of the experiment is Cytochrome P450 2D6 (Homo sapiens) (UniProt P10635). Description: Cytochrome panel assay with activity outcomes. The note with it: recombinant CYP, pro-luciferin dealkylation, luminescence, p450-cyp2d6; series mostly up to 57.1 µM; activity, negative = inhibition: at the top concentration.
Sequence of Cytochrome P450 2D6 (Homo sapiens) (P10635 whole entry, looked up): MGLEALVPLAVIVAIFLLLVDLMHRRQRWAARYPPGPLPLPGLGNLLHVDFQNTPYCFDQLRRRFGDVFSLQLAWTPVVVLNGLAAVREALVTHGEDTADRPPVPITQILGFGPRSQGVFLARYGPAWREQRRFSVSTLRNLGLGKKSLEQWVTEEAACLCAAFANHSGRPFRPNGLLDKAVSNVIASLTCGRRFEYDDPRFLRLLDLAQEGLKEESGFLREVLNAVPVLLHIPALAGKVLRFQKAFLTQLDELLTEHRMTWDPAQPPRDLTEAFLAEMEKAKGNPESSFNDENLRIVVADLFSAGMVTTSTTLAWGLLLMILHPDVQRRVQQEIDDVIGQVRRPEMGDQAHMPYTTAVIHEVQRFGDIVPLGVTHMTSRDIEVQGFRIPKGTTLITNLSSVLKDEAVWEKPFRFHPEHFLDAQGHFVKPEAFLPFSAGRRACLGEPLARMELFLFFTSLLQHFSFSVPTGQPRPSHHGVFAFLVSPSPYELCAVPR
As to `CS(=O)(=O)c1cnc2c(-c3ccc(F)cc3)cnn2c1N`, the “activity, negative = inhibition” value is 0.896% (inactive).

`Clc1ccc(SCc2cc(-c3ccccc3)no2)cc1`: the “activity, negative = inhibition” value was -0.406% (inactive).

For the compound `O=C(Cn1cnc([N+](=O)[O-])n1)N/N=C/c1ccccc1O`, the “activity, negative = inhibition” value was 24.4% (inactive).

Regarding `COc1ccc(NC(=O)c2cc(-c3ccccc3Cl)no2)cc1`, the “activity, negative = inhibition” value is -0.131% (inactive).

With `O=C(CSCc1ccccc1Cl)NN1C(=O)c2ccccc2C1=O`, the “activity, negative = inhibition” value was -17.7% (inactive).

On to `Cc1cc(C)n(-c2nc(Nc3ccccc3C)nc(-n3nc(C)cc3C)n2)n1`, for which the “activity, negative = inhibition” value was 2.75% (inactive).

`Cc1onc(-c2ccccc2Cl)c1C(=O)NCC(=O)O`: the “activity, negative = inhibition” value is 1.38% (inactive).

Take `C=CCSC1=Nc2sccc2C2=NC(=O)CN12`: the “activity, negative = inhibition” value is 11.2% (inactive).

Regarding `O=c1c(-c2cccs2)nc2cnc(Oc3ccccc3)nc2n1Cc1cccs1`, the “activity, negative = inhibition” value was 1.93% (inactive).

In the case of `Cc1nc2c([nH]1)c(=O)n(C)c(=O)n2Cc1ccco1`, the “activity, negative = inhibition” value is -5.02% (inactive).

For `CCCc1cc2c(n1CCc1ccc(Cl)cc1)C(C)C1CN(C(=O)c3ccccc3)C(C)(C(=O)OC)C21` (stereo not drawn), the AC50 was 5.01 µM (active).

As for `CCOc1cc(NC(=O)C2CCCCC2)c(OCC)cc1NC(=O)c1ccco1`, the “activity, negative = inhibition” value is -7.01% (inactive).

Consider `Clc1ccccc1-c1nc(NCc2cccnc2)c2ccccc2n1`, for which the AC50 is 20 µM (active).

Take `COc1ccccc1CC(=O)Nc1cc2oc3ccccc3c2cc1OC`: the “activity, negative = inhibition” value was -1.92% (inactive).

As to `COCCn1c(=O)c(-c2ccc(OC)cc2)nc2cnc(Nc3cccc(OC)c3)nc21`, the “activity, negative = inhibition” value is -1.21% (inactive).

`O=C(c1ccncc1)N1CCC[C@@]2(CCN(c3ncccn3)C2)C1`: the “activity, negative = inhibition” value is -15% (inactive).

As for `c1ccc(/C(=N/Nc2nc3ccccc3s2)c2ccccn2)cc1`, the activity, negative = inhibition was -1.95% [at 11.4 µM] (inactive).

For the compound `COc1cc(Cl)c(C)cc1NC(=O)CNC(=O)Cn1cnc2ccccc2c1=O`, the “activity, negative = inhibition” value is -4.76% (inactive).

Regarding `COc1cc(CNCc2ccccn2)ccc1OCc1ccc(Cl)cc1Cl`, the AC50 was 12.6 µM (active).

For `COc1ccc(S(=O)(=O)N2CCCCCC2)cc1N(C)S(=O)(=O)c1ccc(Cl)cc1`, the “activity, negative = inhibition” value is -14.7% (inactive).

Regarding `O=C(c1cccc(F)c1)N1CCC2(CC1)CCN(c1cccc(-c3ccccc3)c1)CC2`, the “activity, negative = inhibition” value was -7.3% (inactive).

On to `COCn1c2ccccc2c2nnc(C(C)=O)nc21`, for which the activity, negative = inhibition was -15.8% [at 11.4 µM] (inactive) and -6.91% [at 11.4 µM] (inactive).

For the compound `CN(C)c1ccc(/C=C2/C(=O)N(c3ccc([N+](=O)[O-])cc3)N=C2N2CCOCC2)cc1`, the “activity, negative = inhibition” value was -29.5% (inactive).

For `COc1cccc(Cn2c(=O)c(-c3cc(F)cc(F)c3)nc3cnc(N(C)C)nc32)c1`, the “activity, negative = inhibition” value is -5.29% (inactive).

For `N#C[C@H]1CN[C@H](N)N[C@@H]1N`, the activity, negative = inhibition was 8.31% [at 11.4 µM] (inactive).

`N/C(=N\c1nc2ccccc2o1)NC(=O)c1ccccc1F`: the “activity, negative = inhibition” value is -0.637% (inactive).

For the compound `COc1cccc(/C(O)=C2/C(=O)C(=O)N(c3cc(C)on3)C2c2cccs2)c1` (stereo not drawn), the “activity, negative = inhibition” value is -0.296% (inactive).

As for `COc1ccc2[nH]c(C(=O)c3ccccc3)cc2c1`, the “activity, negative = inhibition” value is -0.111% (inactive).

For the compound `C=C1C(=O)O[C@@H]2[C@@H]1CC/C(C)=C\CC[C@@]1(C)O[C@H]21`, the “activity, negative = inhibition” value is -0.667% [at 25.6 µM] (inactive).

`CCN(CC)CCOC(=O)c1cc(Cl)c(N)cc1OC`: the AC50 is 15.8 µM (active).

For the compound `O=C(c1ccncc1)N1CCC[C@@]2(CCN(c3ccccc3)C2)C1`, the “activity, negative = inhibition” value is 3.11% (inactive).

As to `CCOC(=O)Nc1ccc(NCc2ccc(F)cc2)nc1N`, the AC50 is 31.6 µM (active).

As to `CCCCCCN1Cc2ccccc2C1`, the AC50 is 3.55 µM (active).

As for `NC(=O)CNC(=O)[C@@H]1CC2(CC(c3ccc(Cl)cc3)=NO2)CN1C(=O)c1ccccc1` (stereo partly drawn), the “activity, negative = inhibition” value was -26.6% (inactive).

On to `O=C(c1ccncc1)N1CCC2(CC1)CN(c1ccc(-c3ccccc3)cc1)C2`, for which the “activity, negative = inhibition” value is -12.2% (inactive).

Consider `O=c1c(-c2cc(F)cc(F)c2)nc2cncnc2n1C1CC1`, for which the “activity, negative = inhibition” value is -7.27% (inactive).

With `CC(C)C(=O)NCCc1nc2ccccc2n1CCCOc1ccc(Cl)cc1`, the AC50 is 3.16 µM (active).

Turning to `O=C(Nc1ccccc1)OC[C@H](CN1CCCCC1)OC(=O)Nc1ccccc1`, the AC50 is 0.398 µM (active).

As to `Cc1cc(C)c(-c2noc(C(=O)OC(C)(C)C)c2C(=O)OC(C)(C)C)c(C)c1`, the “activity, negative = inhibition” value is -5.04% (inactive).

With `COc1ccc([C@@H]2CC(=O)c3c(O)cc(O[C@H]4O[C@@H](CO[C@H]5O[C@@H](C)[C@@H](O)[C@@H](O)[C@@H]5O)[C@@H](O)[C@@H](O)[C@@H]4O)cc3O2)cc1O`, the “activity, negative = inhibition” value is 9.79% [at 25.6 µM] (inactive).

On to `COc1cccc(-c2cncnc2NCc2ccc(OC)cc2OC)c1`, for which the AC50 (as a rule, the concentration giving half of the maximal activity seen) was 7.94 µM (active).

For `CC[C@H](Cc1c(I)cc(I)c(N)c1I)C(=O)O`, the activity, negative = inhibition is -4.01% [at 25.6 µM] (inactive).

On to `CC(C)NC(=O)N1CCCC2(CCN(C(=O)c3ccncc3)CC2)C1`, for which the “activity, negative = inhibition” value is 3.22% (inactive).

Turning to `COc1ccc(CNc2ncncc2-c2cccc(C#N)c2)c(OC)c1`, the half-maximal activity concentration (AC50) is 5.01 µM (active).

Consider `CCC(=O)Nc1c2c(nc3c1CCC3)CCCC2`, for which the “activity, negative = inhibition” value is -7.06% (inactive).

As to `COC(=O)C1CSC(C(=O)OC)N1C(=O)Nc1c(C)cccc1C` (stereo not drawn), the “activity, negative = inhibition” value is 19.8% (inactive).

For the compound `COc1cc2c(cc1NC(=O)c1cc(-c3cccnc3)nc3ccc(C)cc13)oc1ccccc12`, the “activity, negative = inhibition” value is -6.75% (inactive).

Regarding `CC(C)NC(=O)N1CC2(CCN(C(=O)c3ccncc3)CC2)C1`, the “activity, negative = inhibition” value is -0.648% (inactive).

As for `Cc1ccc(C(=O)NC(=S)Nc2ccc3c(c2)OCCO3)c(C)c1`, the “activity, negative = inhibition” value is 17% (inactive).

As to `COc1ccc(CNc2ncncc2-c2ccc(C(=O)N(C)C)cc2)c(OC)c1`, the half-maximal activity concentration (AC50) was 20 µM (active).

Take `COc1cccc(=O)c2c(C)n(-c3cc(C)cc(C)c3)c(C)c12`: the “activity, negative = inhibition” value was 11.5% (inactive).

For the compound `O=C(c1ccncc1)N1CCC2(CC1)CCN(c1ccccc1)CC2`, the “activity, negative = inhibition” value was -13.6% (inactive).

As to `CCOC(=O)c1cc2c(ccn2C)n1CC(=O)N1CCCC(C)C1` (stereo not drawn), the “activity, negative = inhibition” value was -27.7% (inactive).

Regarding `COc1ccc(C(=O)/C=C2/c3ccccc3CC(C)(C)N2C)cc1`, the AC50 is 0.282 µM (active).

As to `CON1C(=O)C(=O)N(OC)C2CCCCC21` (stereo not drawn), the “activity, negative = inhibition” value was -4.56% (inactive).

With `Cc1cccc(CSc2cccc3cccnc23)c1`, the “activity, negative = inhibition” value is -23.8% (inactive).

`Cn1c(CNS(=O)(=O)c2ccc(Cl)cc2)n[nH]c1=S`: the “activity, negative = inhibition” value is 1.81% (inactive).

Consider `CC1(C)Cc2c(sc3c2C(=O)N(c2ccccc2)C2=NCCN23)CS1`, for which the “activity, negative = inhibition” value was -11.5% (inactive).

As to `Cc1ccccc1-c1ccc2ncnc(N3CCN(C)CC3)c2c1`, the “activity, negative = inhibition” value is -18.4% (inactive).

For `COc1ccc(-c2cc(=O)c3c(O)cc(O)cc3o2)cc1`, the half-maximal activity concentration (AC50) is 12.6 µM (active).

`O=C(Nc1ccccc1)c1cc(-c2ccccc2Cl)no1`: the “activity, negative = inhibition” value is -4.64% (inactive).

With `Cc1ccc(S(=O)(=O)c2nc(S(=O)(=O)c3ccc(C)cc3)c(NCc3ccco3)s2)cc1`, the “activity, negative = inhibition” value is -10.8% (inactive).

As to `CCN(CC)c1ccc(N2C(=O)/C(=C\c3cccnc3)SC2=S)cc1`, the “activity, negative = inhibition” value was 3.38% (inactive).
